# Measured values as given in the supplement of paper PMC6555819.
# Experiments:
# Assay in all cases: PBM binding z-score (relative to random genomic background probes); higher = stronger binding; sequences stand for … in GC…GCGATTGACAGCGTAGAATGAAGG
# [1] = system: FXR:RXRa (NR concentration 270 nM, RXRa partner concentration 90 nM)
# In short: (§1)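 For binding z-scores, the reference was random background probes on custom Agilent 4×180K protein-binding microarrays. These arrays were incubated 1 h with ligand-free nuclear receptor dimers in PBS pH 7.4, 2% milk, 0.02% Triton X-100, 1 mM DTT, 0.2 mg/mL BSA and 0.4 mg/ml salmon testes DNA. Fluorescence was scanned after antibody detection of each partner (one per run) and regression-normalized.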
# [2] = system: LXRa:RXRa (NR concentration 270 nM, RXRa partner concentration 90 nM)
# In short: as §1
# [3] = system: LXRa homodimer (NR concentration 270 nM)
# In short: as §1
# [4] = system: LXRb:RXRa (NR concentration 270 nM, RXRa partner concentration 90 nM)
# In short: as §1
# [5] = system: LXRb homodimer (NR concentration 270 nM)
# In short: as §1
# [6] = system: PPARa:RXRa (NR concentration 270 nM, RXRa partner concentration 90 nM)
# In short: as §1
# [7] = system: PPARg:RXRa (NR concentration 180 nM, RXRa partner concentration 90 nM)
# In short: as §1
# [8] = system: PPARg:RXRa 270nM:90nM, anti-RXR (NR concentration 270 nM, RXRa partner concentration 90 nM)
# In short: as §1
# [9] = system: PPARg:RXRa 30nM:10nM, anti-RXR (NR concentration 30 nM, RXRa partner concentration 10 nM)
# In short: as §1
# [10] = system: PPARg:RXRa 90nM:30nM, anti-RXR (NR concentration 90 nM, RXRa partner concentration 30 nM)
# In short: as §1
# [11] = system: PPARg:RXRa DBDmut IVT, anti-RXR (DBD mutation: RXRa K156A/R161A, NR concentration 270 nM, RXRa partner concentration 90 nM)
# In short: as §1
# [12] = system: PPARg:RXRa IVT, anti-PPARg (NR concentration 270 nM, RXRa partner concentration 90 nM)
# In short: as §1
# [13] = system: PPARg DBDmut:RXRa IVT, anti-PPARg (DBD mutation: PPARg1 K132A/R137A, NR concentration 270 nM, RXRa partner concentration 90 nM)
# In short: as §1
# [14] = system: PPARg DBDmut IVT, anti-PPARg (DBD mutation: PPARg1 K132A/R137A, NR concentration 270 nM)
# In short: as §1
# [15] = system: PPARg homodimer (NR concentration 180 nM)
# In short: as §1
# [16] = system: PXR:RXRa (NR concentration 270 nM, RXRa partner concentration 90 nM)
# In short: as §1
# [17] = system: PXR homodimer (NR concentration 270 nM)
# In short: as §1
# [18] = system: RARa:RXR (NR concentration 270 nM, RXRa partner concentration 90 nM)
# In short: as §1
# [19] = system: RARa homodimer (NR concentration 270 nM)
# In short: as §1
# [20] = system: RARb:RXRa (NR concentration 270 nM, RXRa partner concentration 90 nM)
# In short: as §1
Sequence,PBM binding z-score [1],PBM binding z-score [2],PBM binding z-score [3],PBM binding z-score [4],PBM binding z-score [5],PBM binding z-score [6],PBM binding z-score [7],PBM binding z-score [8],PBM binding z-score [9],PBM binding z-score [10],PBM binding z-score [11],PBM binding z-score [12],PBM binding z-score [13],PBM binding z-score [14],PBM binding z-score [15],PBM binding z-score [16],PBM binding z-score [17],PBM binding z-score [18],PBM binding z-score [19],PBM binding z-score [20]
CCTGCTAGGTCAATGGTCAACTAAAGCAGCTCGC,3.09,2.16,-0.236,1.83,-0.0517,3.42,5.68,5.74,4.25,5.51,3.98,4.58,0.116,-1.17,1.41,1.22,-0.291,2.27,-0.296,3.79
CCGACTGGGGCACAAGGTTACCATAAGCCAGCCC,0.122,1.73,-0.433,0.74,-1.16,2.2,2.92,3.16,0.724,2.49,3.82,4.45,-0.334,-0.282,1.62,0.226,-0.93,0.828,-0.242,1.46
ATACAAAGGTGATCGTGAGGTCGTTGATACTAAC,2.64,2.6,0.941,1.91,0.00532,2.76,1.87,1.95,0.554,1.27,1.15,2.15,1.05,0.894,1.53,4.07,1.38,3,1.26,2.54
GATACACGGTCAGCTAGAGGCCAGAGTATGGAAA,-0.145,-0.145,-0.281,-0.57,-0.753,-0.296,0.351,-0.323,-0.383,-0.205,-0.219,0.135,-0.178,-0.554,0.453,-0.394,-0.5,0.205,-0.0449,2.51
GGACCAAGGTGAATAGGTCGTTGATGAGTAGGCG,0.798,0.779,-0.0064,0.446,-0.809,2.28,1.47,1.59,0.243,0.903,1.58,2.18,-0.0535,-0.223,1.34,0.838,0.241,1.74,0.177,2.06
ATCTCTAAGTAAGACTCAGTTCAGTGAAGAACGC,0.404,0.702,0.509,0.112,0.924,0.0114,-0.0993,0.324,0.0174,0.392,0.103,0.218,0.885,1.04,0.659,0.518,1.83,0.541,1.22,0.15
AGTCAAAGTTCATGTAGGTAACGTAAGATATGCT,6.48,5.94,4.83,3.65,1.37,4.9,6.75,6.37,3.09,5.61,0.795,4,1.62,2.1,3.26,5.3,5.21,3.76,0.859,4.81
CGAACTAGGTCATTGACAGGACAGTGTATAGTAA,4.45,3.09,0.874,2.13,0.106,4.79,7.66,6.32,3.42,5.88,7.92,8.25,2.44,1.65,2.13,1.67,0.281,2.47,0.571,3.63
CCAGACAGGTGAAAGGTGACTCAGTCTGGTACGC,1.34,1.27,-0.086,1.33,-0.308,4.15,6.88,6.76,5.26,7.19,2.4,3.47,0.243,-0.992,1.3,1.85,0.0178,2.91,0.796,1.96
GATACCGGGTCAGCTAGAGGCCAGAGTATGGAAA,2.65,1.51,-0.9,1.21,-1.03,3.5,2.92,2.42,0.487,1.18,0.693,2.49,-0.62,-0.769,1.94,2.41,-0.56,3.53,-0.152,3.28
ATATGTAGGTTAAGGGTCGTTCAGGTTGGTTCGC,2.74,2.85,1.23,2.85,0.845,6.01,10.9,9.42,10.4,11,7.55,7.66,3.39,1.59,2.62,3.64,2.22,3.78,2.01,2.33
CAGACAGGGTCAGCTAGGCCAGAGTAGGGACGGC,4.38,2.22,-0.426,1.75,-0.493,4.34,2.66,2.47,0.42,1.51,0.343,1.7,-0.372,-0.169,1.26,1.72,-0.203,2.83,-0.174,3.84
TCTAGCAGGCCAGAGGGTCACACAAGAGGTACGG,1.67,1.66,-0.408,1.83,-1.34,3.11,2.49,3.28,2.36,3.09,1.19,1.38,-0.514,-0.172,1.57,2.37,-0.42,3.44,0.0542,2.62
CGTCAAAGTTCAACTAAGGTAACGTAGAGCACGC,7.03,5.95,4.18,4.04,1.71,5.1,5.31,5.6,2.54,4.47,0.564,2.32,0.885,0.785,3.17,5.54,3.81,4.57,1.67,5.24
TAGCCTAGGTCATGCAGGGGCCAGTATAGAAAGC,3.95,3.15,-0.0993,2.24,-0.427,3.56,2.28,2.44,0.917,1.5,1.42,2.59,-0.359,-0.442,1.36,2.18,-0.721,3.39,-0.25,3.85
GCGACTGGGGCATCAGCAGGTTACCATCACTTAA,-0.298,-0.121,-0.321,0.504,-0.992,0.811,0.679,0.547,-0.615,-0.341,4.02,3.08,-0.268,-0.441,0.406,-0.239,-0.641,0.272,-0.548,0.891
AGAATGAGGTTATTAAGATCTGGGAATTGCGGTC,1.76,1.89,0.216,1.26,-0.139,2.79,0.924,1.47,0.36,0.922,3.21,1.94,0.564,0.21,0.467,1.16,0.379,1.66,-0.145,1.29
CAATCTAGGTCAAGGTCAAAGTCGGTTTGTGCCA,6.74,5.74,4.27,4.52,1.81,6.18,9.73,8.06,6.64,8.19,8.63,8.84,5.16,1.26,4.33,5.3,1.93,5.63,1.12,4.9
CATCCAAGGTCAATGCTAGGTCAGTGAAAGCATT,6.67,5.98,4.36,4.42,1.77,5.06,4.32,4.66,1.44,3.53,3.38,4.16,0.505,0.239,5.51,4.73,1.76,5.95,2.23,5.04
CCTAGCAGGCGAATCTGGGTCACTCAAGGCTTGA,0.211,0.262,-0.449,0.236,-0.934,3.11,2.47,2.62,-0.139,1.64,4.47,5.39,-1.46,-1.28,0.225,0.221,-0.605,1.13,-0.282,0.812
ATCTCTAGGTAACCAAGTCCAGTGAATGCCGAAC,0.284,0.199,-0.00888,0.0348,0.546,0.54,0.444,0.891,0.172,0.381,3.27,2.54,0.49,1.58,0.614,0.0528,0.209,0.268,0.592,0.379
AGAATGAGGTTTTTAAGATCAGGGAATTGCGGTC,-0.295,-0.436,-0.308,-0.234,-0.216,0.0197,0.144,0.00452,0.119,-0.139,0.514,0.257,0.355,-0.0253,-0.582,-0.38,-0.508,-0.216,0.273,0.0304
TCGAGTCGGTTACCAATGGGGCATTCAGCTTTCT,-0.293,-0.101,-0.421,0.26,-0.784,0.0956,-0.641,0.163,0.773,0.526,0.844,-0.0532,-0.399,-0.375,-0.537,-0.204,-0.793,-0.238,-0.811,0.0866
GCTATTAGTTGAAAGGGCATCCGAATGATTCTCG,0.204,0.581,0.00348,0.69,0.0114,2.22,2.35,4.39,2.34,3.96,0.6,0.576,0.336,0.482,1.17,0.67,0.374,1.21,0.477,1.65
CCGAGTAGGTTGTGGGGCATTCAGGCAACGGTGA,-0.145,-0.118,0.0165,0.178,-0.163,0.496,0.169,1.61,-0.549,0.776,1.04,1.29,-1.06,-0.659,0.736,-0.334,0.115,-0.303,0.109,0.0437
TCTCGGAGGACACGCAAGGTCAGAGCTCGACATC,1.49,2.26,1.31,1.58,-0.475,2.1,0.475,1.39,2.16,1.64,1.62,1.03,-0.531,-0.649,0.657,2.67,0.389,2.61,0.379,3.4
